SMILES strings stand for the structures. Where “and” joins values, the source holds several entries; their conditions need not be identical. Identical values can stand only once. Values without a mark were called inactive. Results filed as inconclusive are left out. Calls of active or inactive are those of the source. Unless noted, calls follow the shape of the dose curve; as a rule, active = well fitted curve in the direction sought with a large enough effect; inconclusive = small, poorly fitted or top-dose-only effect, or another doubt; inactive = no such curve, though single readings can be large; an effect the other way counts as inactive or inconclusive.

Assay [1] has as its target Cytochrome P450 1A2 (Homo sapiens) (UniProt P05177). Kind of assay: p450-cyp1a2 (AID 410; calls by dose curve; also: potency is read from the fitted curve at half-maximal effect). The method in brief:
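Human CYP1A2 (20nM) demethylated Luciferin-ME at its Km (100uM) in 100mM KPO4. After 10 min compound preincubation, NADPH regeneration ran the reaction 60 min at room temperature. Luciferin was read by luminescence, normalized to 57 uM furafylline.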

Assay [2] in a line: NFAT Signaling Pathway (AID 444; active = well fitted curve in either direction with a large enough effect, not every such curve was filed as active;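 also: carbachol stimulus at about its EC50 of 1 µM final; % is scaled to controls: 0 for no effect and ±100 for the full control effect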). As to conditions: Jurkat NFAT-bla M1, carbachol, beta-lactamase ratio, 5 h; at 38 µM (top of the series). The method in brief: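 Jurkat cells carrying an NFAT-driven β-lactamase reporter and co-transfected muscarinic M1 receptor were treated with compound plus carbachol (1 uM final, an EC50 level) for 5 h at 37 °C. CCF4 loading followed for 1 h at RT; 460/530 nm ratio gave %activity.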

Assay [3] addresses Glucocorticoid receptor (Homo sapiens) (UniProt P04150). Kind of assay: GR-GFP Redistribution (AID 450;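 active = compounds whose dose series gives a full or clear partial fitted curve of increased nuclear translocation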; also: potency is read from the fitted curve at half-maximal effect). As to conditions: U2OS GR-GFP nuclear translocation, laser cytometry, 2 h.
Assay [4] shares this target. Kind of assay: GR-EFC Redistribution (AID 451; calls by dose curve; also: potency is read from the fitted curve at half-maximal effect). The following applies: CHO-K1 GR-EFC translocation, beta-gal luminescence, 2 h. In outline:
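CHO-K1 cells stably expressing nuclear-localized β-gal enzyme acceptor and GR fused C-terminally to the enzyme donor fragment; ligand-driven nuclear translocation restores β-gal by complementation. Compounds titrated up to 46 uM final, 2 h at 37 °C; luminescence read.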

The target of assay [5] is Mitogen-activated protein kinase 10 (Mus musculus) (UniProt Q61831). Description: JNK3 AlphaScreen Assay (AID 530; active = well fitted curve in either direction with a large enough effect, not every such curve was filed as active;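 also: kinase came from lysate of stimulated human HepG2 cells; signal reports phosphorylation of biotinylated GST-cJun 1-79 at Ser73 with 10 µM ATP; % is scaled to controls: 0 for no effect and ±100 for the full control effect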). The method in brief:
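JNK3 came from HepG2 lysates pre-activated with IL-1beta and TNF-alpha and phosphorylated biotinylated GST-cJun (1-79) at 10 uM ATP, pH 7.6, room temperature. Compounds were titrated. AlphaScreen signal used anti-phospho-cJun (Ser73) antibody.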
On the technique in general: Bead proximity is the source of the signal in Alpha formats.

For assay [6], the target named is 3',5'-cyclic-AMP phosphodiesterase 4B (Homo sapiens) (UniProt Q07343). Description: qHTS Assay for Inhibitors of PDE-IV (AID 607; active = well fitted activation curve with a large enough effect in the main read-out, with a control signal flat, not every such curve was filed as active; also: % of control where 0% means no effect). In outline: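 Cell-based read-out of cAMP via a modified cyclic nucleotide-gated channel and membrane potential dye (535/590 nm) in HEK293 cells expressing PDE4 endogenously. Compounds tested up to 22.9 uM final; 100 uM RO 20-1724 reference.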

Assay [7] concerns the target Guanine nucleotide-binding protein G(i) subunit alpha-1 (Homo sapiens) (UniProt P63096). Description: qHTS Assay for Inhibitors of RGS12 GoLoco Motif Activity (Green Fluorophore) (AID 879).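 Also: 0% = labeled peptide with Gαi1 and full inhibition = labeled peptide alone without protein; negative values mean loss of peptide binding seen as reduced polarization.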 The method in brief: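 Fluorescence polarization assay: 50 nM Gαi1 with 10 nM FITC-labeled RGS12 GoLoco peptide in 10 mM Tris pH 7.5, 150 mM NaCl, 0.1 mM GDP, 0.05% NP40, 10 min at room temperature with compound.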
Background: Quantitative high-throughput screening tests each substance at several concentrations.

Assay [8] concerns the target Cytochrome P450 2C9 (Homo sapiens) (UniProt P11712). Description: qHTS Assay for Inhibitors and Substrates of Cytochrome P450 2C9 (AID 883). Also: potency is read from the fitted curve at half-maximal effect; nearly all actives have a fitted effect of over 60% in size. In outline: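 CYP2C9 deoxyluciferin hydroxylation, 37C, 60 min with NADPH regeneration; 10nM enzyme, 100uM Luciferin-H (KM). Glo detection reagent stopped reaction; luminescence normalized to sulphaphenazole (57uM) full inhibition.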

For assay [9], the target named is Cytochrome P450 3A4 (Homo sapiens) (UniProt P08684). Description: qHTS Assay for Inhibitors and Substrates of Cytochrome P450 3A4 (AID 884). Also: potency is read from the fitted curve at half-maximal effect; nearly all actives have a fitted effect of over 50% in size. In outline:
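20 nM human CYP3A4 with 25 uM Luciferin-PPXE (at KM) in 200 mM KPO4, preincubated 10 min with compound; NADPH regeneration started a 60 min RT reaction. Luciferin detected by luminescence, normalized to 57 uM ketoconazole as full inhibition.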

For assay [10] the target is unchanged. Description: qHTS Assay for Activators of Cytochrome P450 3A4 (AID 885). Also: nearly all actives have a fitted effect of over 65% in size. The method in brief:
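Signal was normalized against complete inhibition by 57 uM ketoconazole. The reaction used 20nM CYP3A4 with 25uM Luciferin-PPXE, 10-min compound preincubation and a 60-min NADPH-supported step at RT.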

For assay [11], the target named is Muscarinic acetylcholine receptor M1 (Rattus norvegicus) (UniProt P08482). Kind of assay: qHTS Assay for Antagonists of Acetylcholine Muscarinic M1 Receptor: Kinetic Measurement of Intracellular Calcium Response (AID 943).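 Also: Fluo-4 calcium signal as peak divided by basal fluorescence over 4 min; nearly all actives have a fitted effect of over 75% in size.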 The method in brief: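 CHO cells stably expressing rat M1 were loaded with no-wash Fluo-4 dye for 1 h at 37C, pre-incubated 10 min with compound, then challenged with EC80 carbachol (100 nM final); kinetic calcium read 4 min, peak/basal ratio.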

Assay [12] has as its target Pyruvate kinase (Leishmania mexicana) (UniProt Q27686). Description: qHTS Validation Assay for Inhibitors of Leishmania Mexicana Pyruvate Kinase (AID 945).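 Also: 0% = DMSO only neutral control wells.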 In outline:
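Read-out: luminescence from PKLight stop/detection reagent, data normalized to DMSO. Reaction: 0.2 nM E451W LmPYK, 0.5 mM PEP, 0.1 mM ADP, pH 7.2, 1 h room temperature.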

Assay [13] concerns the target Pyruvate kinase PKM (Homo sapiens) (UniProt P14618). Kind of assay: qHTS Assay for Activators of Human Muscle Pyruvate Kinase (AID 954; active = well fitted curve in the direction sought with a large enough effect, not every such curve was filed as active;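 also: 0% = uninhibited enzyme and -100% = no enzyme or full thiadiazolimine inhibition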). The method in brief:
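Human PKM2 activity is measured as ATP generation, detected by luciferase-coupled luminescence. The enzyme (0.1 nM) acts on 0.5 mM PEP and 0.1 mM ADP for 1 h at ambient temperature; data are normalized to uninhibited and full-inhibition wells.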

Assay [14] deals with alpha-glucosidase (Oryza sativa, rice) (UniProt Q653V4). Description: Counterscreen for Glucocerebrosidase Inhibitors: qHTS Assay for Rice alpha-Glucosidase at pH 5.0 (AID 997).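 Also: 0% = full activity with enzyme and -100% = basal without enzyme.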 The method in brief:
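Rice alpha-glucosidase (4 nM final) with 400 uM 4-methylumbelliferyl-alpha-D-glucopyranoside in citrate buffer pH 5.0, 20 min at room temperature, stopped at pH 10; fluorescence 365/440 nm, compounds 0.7 nM–77 uM, AC50 from Hill fits.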
For orientation: A counterscreen serves to expose hits that act by an unwanted route or on another target.

Assay [15] is described as follows: Validation of Assay for Modulators of Lamin A Splicing (AID 1459; active = well fitted curve in the direction sought with a large enough effect in the signal ratio; the % refers to the signal ratio;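 also: cells exposed to compound for two days before reading; 0% is about no effect; ratio rise marks activators and ratio drop marks inhibitors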). In outline:
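HeLa S3 lamin A-EGFP/DsRed2 stable clone, 600 cells/well, Opti-MEM 2% FBS; compounds by pin tool; 48 hrs, 37 °C/5% CO2; Acumen 488 nm scan, objects 10-100 um; GFP/RFP intensity ratio.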

The target of assay [16] is DNA repair nuclease/redox regulator APEX1 (Homo sapiens) (UniProt P27695). Kind of assay: qHTS Validation Assay for Inhibitors of the Human Apurinic/apyrimidinic Endonuclease 1 (APE1) (AID 1705;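 also: TAMRA fluorescence gain over two minutes as APE1 cuts a quenched THF abasic duplex; % is scaled to controls: 0 for no effect and ±100 for the full control effect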). In outline:
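qHTS, 1536-well. APE1 + cpd 15 min RT → 50 nM TAMRA/BHQ-2 THF-abasic dsDNA substrate → kinetic fluorescence, 3 reads/60 s; delta(read3−read1) = reaction progress. No-enzyme buffer = negative control.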

The nature of assay [17]: Counterscreen for APE1 Inhibitors: Fluorescent Dye Displacement Validation Assay (AID 1707).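 Also: plate controls were ThO with dsDNA and no compound for no effect and ThO without dsDNA for full effect.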 The method in brief:
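Compounds are scored by their ability to displace Thiazole Orange (250 nM) from a 50 nM TAMRA-tagged duplex bearing a tetrahydrofuran abasic site. Buffer is 50 mM Tris-HCl pH7.5, 50mM NaCl, 2 mM MgCl2, 0.01% Tween-20.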

Assay [18] concerns the target Endonuclease 4 (Escherichia coli (strain K12)) (UniProt P0A6C1). Kind of assay: Counterscreen for APE1 Inhibitors: qHTS Validation Assay for Inhibitors of Endonuclease IV (AID 1708). Also: % is scaled to controls: 0 for no effect and ±100 for the full control effect. In outline: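 2 nM enzyme was preincubated with compounds for 15 min at room temperature in 50 mM Tris-HCl pH 7.5, 50 mM NaCl, 2 mM MgCl2, 1 mM DTT, 0.01% Tween-20. 50 nM THF-abasic TAMRA/BHQ-2 duplex substrate started the reaction.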

Assay [19] is described as follows: qHTS for differential inhibitors of proliferation of Plasmodium falciparum line 7G8 (AID 1815).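 Also: potency is read from the fitted curve at half-maximal effect; parasite growth measured after three days of incubation.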
Assay [20] in a line: qHTS for differential inhibitors of proliferation of Plasmodium falciparum line GB4 (AID 1816).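 Also: potency is read from the fitted curve at half-maximal effect; parasite growth measured after 72 h incubation.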 As to conditions: Potency: Plasmodium falciparum GB4 proliferation inhibition.
Assay [21] is described as follows: qHTS for differential inhibitors of proliferation of Plasmodium falciparum line 3D7 (AID 1876). Also: potency is read from the fitted curve at half-maximal effect.
Assay [22] is described as follows: qHTS for differential inhibitors of proliferation of Plasmodium falciparum line D10 (AID 1877).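 Also: potency is read from the fitted curve at half-maximal effect; parasites grown with compound for 72 h before DNA staining.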

Chain of Glucocorticoid receptor (Homo sapiens) (P04150 whole entry, looked up): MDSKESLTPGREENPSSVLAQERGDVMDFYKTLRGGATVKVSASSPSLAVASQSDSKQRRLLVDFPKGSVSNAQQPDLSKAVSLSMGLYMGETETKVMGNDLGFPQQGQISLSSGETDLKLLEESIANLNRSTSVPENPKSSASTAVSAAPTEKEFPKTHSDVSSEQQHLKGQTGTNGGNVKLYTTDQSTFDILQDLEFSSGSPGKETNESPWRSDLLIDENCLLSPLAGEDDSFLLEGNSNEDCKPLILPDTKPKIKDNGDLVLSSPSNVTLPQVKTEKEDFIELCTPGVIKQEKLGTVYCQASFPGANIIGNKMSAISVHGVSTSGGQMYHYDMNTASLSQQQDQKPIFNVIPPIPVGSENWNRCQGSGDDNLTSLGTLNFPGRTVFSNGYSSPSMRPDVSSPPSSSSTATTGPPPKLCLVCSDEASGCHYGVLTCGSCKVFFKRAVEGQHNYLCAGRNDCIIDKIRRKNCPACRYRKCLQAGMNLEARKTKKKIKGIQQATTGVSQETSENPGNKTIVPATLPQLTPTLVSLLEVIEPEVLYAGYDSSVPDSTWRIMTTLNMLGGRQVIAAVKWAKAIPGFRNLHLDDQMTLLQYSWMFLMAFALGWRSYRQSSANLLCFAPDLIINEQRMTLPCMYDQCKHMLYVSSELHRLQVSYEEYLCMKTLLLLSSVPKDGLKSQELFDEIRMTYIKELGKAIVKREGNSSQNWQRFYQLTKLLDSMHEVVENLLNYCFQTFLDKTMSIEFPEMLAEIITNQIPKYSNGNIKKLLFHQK
Chain of Cytochrome P450 3A4 (Homo sapiens) (P08684 whole entry, looked up): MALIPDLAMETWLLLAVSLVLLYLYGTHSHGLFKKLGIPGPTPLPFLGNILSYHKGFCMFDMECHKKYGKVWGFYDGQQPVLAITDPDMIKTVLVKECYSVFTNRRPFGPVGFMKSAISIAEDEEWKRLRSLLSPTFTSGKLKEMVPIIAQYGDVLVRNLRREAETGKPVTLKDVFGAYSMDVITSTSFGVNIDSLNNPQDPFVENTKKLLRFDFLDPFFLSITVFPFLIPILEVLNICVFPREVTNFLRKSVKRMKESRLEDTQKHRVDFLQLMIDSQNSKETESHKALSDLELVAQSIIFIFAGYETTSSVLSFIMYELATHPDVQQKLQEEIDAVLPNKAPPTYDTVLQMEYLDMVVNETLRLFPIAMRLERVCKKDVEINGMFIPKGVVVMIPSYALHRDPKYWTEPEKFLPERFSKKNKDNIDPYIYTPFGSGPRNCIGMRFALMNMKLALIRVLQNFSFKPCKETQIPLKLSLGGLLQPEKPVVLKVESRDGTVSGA
Chain of Cytochrome P450 1A2 (Homo sapiens) (P05177 whole entry, looked up): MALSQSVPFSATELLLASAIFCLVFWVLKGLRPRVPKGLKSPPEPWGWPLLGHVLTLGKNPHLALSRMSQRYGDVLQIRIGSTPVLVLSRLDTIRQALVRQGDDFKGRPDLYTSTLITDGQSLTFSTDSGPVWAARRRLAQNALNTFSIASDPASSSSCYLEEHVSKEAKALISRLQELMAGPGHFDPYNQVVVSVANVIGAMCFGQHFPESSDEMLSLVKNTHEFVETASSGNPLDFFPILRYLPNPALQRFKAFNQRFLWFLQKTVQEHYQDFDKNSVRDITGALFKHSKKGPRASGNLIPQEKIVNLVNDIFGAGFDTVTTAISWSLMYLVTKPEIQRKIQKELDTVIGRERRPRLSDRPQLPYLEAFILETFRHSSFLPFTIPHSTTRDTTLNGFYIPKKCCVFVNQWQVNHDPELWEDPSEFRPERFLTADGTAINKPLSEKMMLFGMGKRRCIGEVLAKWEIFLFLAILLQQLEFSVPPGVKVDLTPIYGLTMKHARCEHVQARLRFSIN
Chain of 3',5'-cyclic-AMP phosphodiesterase 4B (Homo sapiens) (Q07343 whole entry, looked up): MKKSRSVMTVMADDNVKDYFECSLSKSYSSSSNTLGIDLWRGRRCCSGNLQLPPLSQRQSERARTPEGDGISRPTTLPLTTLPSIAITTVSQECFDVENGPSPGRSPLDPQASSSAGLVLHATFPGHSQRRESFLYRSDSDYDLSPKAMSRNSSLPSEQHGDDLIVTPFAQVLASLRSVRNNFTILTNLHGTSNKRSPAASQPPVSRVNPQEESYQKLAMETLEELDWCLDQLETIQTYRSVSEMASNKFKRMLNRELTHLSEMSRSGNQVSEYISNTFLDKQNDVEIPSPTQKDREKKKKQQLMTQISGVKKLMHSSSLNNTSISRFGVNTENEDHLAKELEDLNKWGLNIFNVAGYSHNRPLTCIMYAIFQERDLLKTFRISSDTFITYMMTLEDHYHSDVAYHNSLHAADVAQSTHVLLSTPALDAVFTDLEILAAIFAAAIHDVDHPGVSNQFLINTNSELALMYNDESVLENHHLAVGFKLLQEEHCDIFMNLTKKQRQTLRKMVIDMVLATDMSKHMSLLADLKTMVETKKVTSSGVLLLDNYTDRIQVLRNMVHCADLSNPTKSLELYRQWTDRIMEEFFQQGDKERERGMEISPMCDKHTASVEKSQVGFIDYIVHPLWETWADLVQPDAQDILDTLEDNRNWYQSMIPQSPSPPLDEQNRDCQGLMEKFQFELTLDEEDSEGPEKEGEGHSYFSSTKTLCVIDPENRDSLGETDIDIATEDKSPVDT
Chain of Cytochrome P450 2C9 (Homo sapiens) (P11712 whole entry, looked up): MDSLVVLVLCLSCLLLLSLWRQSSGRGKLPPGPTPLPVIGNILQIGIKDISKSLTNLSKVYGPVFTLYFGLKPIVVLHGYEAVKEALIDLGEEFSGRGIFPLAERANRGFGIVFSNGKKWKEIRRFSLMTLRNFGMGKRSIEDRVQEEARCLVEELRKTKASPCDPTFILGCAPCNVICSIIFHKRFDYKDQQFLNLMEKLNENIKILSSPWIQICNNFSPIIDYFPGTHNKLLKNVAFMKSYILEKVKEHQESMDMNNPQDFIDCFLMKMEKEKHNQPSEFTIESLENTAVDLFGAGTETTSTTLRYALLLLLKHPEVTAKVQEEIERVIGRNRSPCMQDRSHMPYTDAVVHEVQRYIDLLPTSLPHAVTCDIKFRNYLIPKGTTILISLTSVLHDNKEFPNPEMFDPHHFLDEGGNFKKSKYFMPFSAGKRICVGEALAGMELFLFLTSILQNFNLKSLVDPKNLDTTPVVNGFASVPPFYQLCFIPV
Chain of Pyruvate kinase PKM (Homo sapiens) (P14618 whole entry, looked up): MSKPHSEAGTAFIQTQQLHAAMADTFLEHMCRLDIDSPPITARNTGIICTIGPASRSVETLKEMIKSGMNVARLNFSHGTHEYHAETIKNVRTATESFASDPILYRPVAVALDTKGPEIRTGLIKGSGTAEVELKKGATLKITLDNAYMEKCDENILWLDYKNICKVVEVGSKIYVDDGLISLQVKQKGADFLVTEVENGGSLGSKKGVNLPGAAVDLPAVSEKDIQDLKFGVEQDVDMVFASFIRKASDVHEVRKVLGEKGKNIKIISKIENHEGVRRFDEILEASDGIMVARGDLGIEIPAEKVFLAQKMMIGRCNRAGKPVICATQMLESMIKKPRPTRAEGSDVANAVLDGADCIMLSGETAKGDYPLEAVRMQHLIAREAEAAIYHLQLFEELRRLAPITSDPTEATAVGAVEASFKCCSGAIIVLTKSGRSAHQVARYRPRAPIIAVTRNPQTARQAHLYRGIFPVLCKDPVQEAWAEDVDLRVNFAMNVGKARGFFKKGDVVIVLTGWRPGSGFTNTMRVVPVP
Chain of DNA repair nuclease/redox regulator APEX1 (Homo sapiens) (P27695 whole entry, looked up): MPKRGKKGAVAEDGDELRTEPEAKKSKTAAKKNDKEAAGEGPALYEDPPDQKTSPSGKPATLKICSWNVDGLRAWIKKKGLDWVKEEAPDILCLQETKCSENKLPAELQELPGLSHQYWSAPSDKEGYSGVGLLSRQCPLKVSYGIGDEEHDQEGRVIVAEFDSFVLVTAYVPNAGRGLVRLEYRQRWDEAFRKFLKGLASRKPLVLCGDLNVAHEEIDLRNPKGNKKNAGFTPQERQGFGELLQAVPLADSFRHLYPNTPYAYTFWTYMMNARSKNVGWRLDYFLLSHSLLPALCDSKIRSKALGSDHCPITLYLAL
Chain of Pyruvate kinase (Leishmania mexicana) (Q27686 2-499 E452W): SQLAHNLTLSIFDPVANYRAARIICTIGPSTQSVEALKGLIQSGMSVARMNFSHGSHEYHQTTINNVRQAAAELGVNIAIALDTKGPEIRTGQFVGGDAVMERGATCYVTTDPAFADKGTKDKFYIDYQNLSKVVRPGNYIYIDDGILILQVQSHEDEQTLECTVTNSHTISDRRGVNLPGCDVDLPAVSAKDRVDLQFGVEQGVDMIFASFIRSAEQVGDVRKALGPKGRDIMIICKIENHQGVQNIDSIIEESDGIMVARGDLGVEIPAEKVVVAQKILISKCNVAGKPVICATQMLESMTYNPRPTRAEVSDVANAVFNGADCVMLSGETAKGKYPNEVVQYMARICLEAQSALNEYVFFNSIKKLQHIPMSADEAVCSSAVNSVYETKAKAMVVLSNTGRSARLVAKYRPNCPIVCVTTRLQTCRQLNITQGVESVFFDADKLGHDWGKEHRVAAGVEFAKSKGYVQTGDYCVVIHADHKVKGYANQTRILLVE
Chain of Muscarinic acetylcholine receptor M1 (Rattus norvegicus) (P08482 whole entry, looked up): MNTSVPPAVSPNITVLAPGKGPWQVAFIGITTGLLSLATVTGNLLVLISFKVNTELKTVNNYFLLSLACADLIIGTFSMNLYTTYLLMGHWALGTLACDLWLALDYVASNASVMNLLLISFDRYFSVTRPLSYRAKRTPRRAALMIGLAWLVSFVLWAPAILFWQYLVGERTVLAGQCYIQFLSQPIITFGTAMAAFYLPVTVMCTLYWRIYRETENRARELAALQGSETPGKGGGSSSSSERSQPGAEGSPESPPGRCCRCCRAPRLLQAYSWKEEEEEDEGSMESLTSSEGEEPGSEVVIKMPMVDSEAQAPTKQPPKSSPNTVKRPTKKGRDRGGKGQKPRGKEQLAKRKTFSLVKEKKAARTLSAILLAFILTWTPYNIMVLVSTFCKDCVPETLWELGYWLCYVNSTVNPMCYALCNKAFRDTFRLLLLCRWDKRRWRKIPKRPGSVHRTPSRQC

Take `COc1cc2c(cc1C(F)(F)F)N(C(=O)Nc1cc(F)cc(-c3cccnc3)c1)CC2`: the Potency is 794 nM (active) and 316 nM (active) in assay [1]; over 46000 nM in [3]; over 46000 nM in [4]; 10 µM (active) and 794 nM (active) in assay [8]; 2510 nM (active) in assay [9]; 2000 nM (active) in assay [19]. In addition, the values for the Potency in assay [20], in assay [21] and in assay [22] were 2240 nM (active), 1580 nM (active) and 2240 nM (active), respectively. Also, in [2], the activity change, negative = inhibition is -8.89%. The Potency entry in assay [5], in assay [6], in assay [10], in assay [11], in assay [12] and in assay [16] was “inactive” each time. Moreover, the Potency result in [17] and in [18] was “inactive” each time. The molecule was classed as inactive in assay [7], in assay [13], in assay [14] and in [15].

The record behind these values is PubChem BioAssay (NCATS).
